{"source": "PubChem BioAssay (Tox21)", "note": "Where “and” joins values, the source holds several entries; their conditions need not be identical. Equal values may be shown once. Inconclusive results are not listed. Entries that show only a call come without a potency. Calls of active or inactive are those of the source. Calls follow the shape of the dose curve; as a rule, active = well fitted cell-killing curve with a large enough effect in the repeat runs (not every such curve was filed as active); inconclusive = weak or mixed curves, or effect the other way; inactive = no such curve, though single readings can be large or run the other way. Potency is read from the fitted curve at half-maximal effect."}
{"assay": "qHTS assay to identify small molecule antagonists of the estrogen related receptor signaling pathway with the pleiotropic PPARgamma coactivator (PGC) from Tox21 10K library - cell viability counter screen (AID 1224840); also: nearly all actives have a fitted effect of over 40% in size", "settings": "PGC/ERR reporter cells viability, CellTiter-Fluor, 17.5 h; series mostly up to 92.4 µM", "text": "National Center for Advancing Translational Sciences [NCATS]\nNIH Chemical Genomics Center [NCGC]\nU.S. Environmental Protection Agency [EPA]\nNational Institutes of Environmental Health Sciences [NIEHS]\nNational Toxicology Program [NTP]\nU.S. Food and Drug Administration [FDA]\nEstrogen related receptors (ERRs), the first orphan nuclear receptors discovered, play an important role in the control of cellular energy metabolism. ERRs are required for high-energy production in response to the environmental challenges. The pleiotropic PPARgamma coactivator (PGC) is a major partner of ERR and a key regulator in energy homeostasis. Together they have been implicated in the etiology of metabolic disorders such as Type 2 diabetes and metabolic syndrome. ERR-alpha was also identified as an adverse marker for breast cancer progression; ERR-alpha-positive tumors have a poor prognosis. To screen and to identify environmental compounds that perturb the ERR and PGC/ERR signaling pathways could provide valuable information for potential therapeutic or preventive measures in the treatment of metabolic disease. To differentiate true PGC/ERR antagonists or agonist from cytotoxic substances, the assay is multiplexed with cell viability assay.\nTox21 Assay Protocol Summary:\nThe PGC/ERR cells were dispensed at 2,000 cells/5 ul/well in 1536-well white plates using a Multidrop dispenser. After the assay plates were incubated at a 37 C/5% CO2 incubator for 6 hours, 23 nL of compounds dissolved in DMSO, positive and negative controls or DMSO only was transferred to the assay plate by a pin tool. The plates were incubated at 37 C for 17.5 hours. 1 ul/well of CellTiter-Fluor reagent was added into the assay plates using a Flying Reagent Dispenser. After 30-minute incubation at 37 C/5% CO2, the fluorescence intensity in the plates was measured using a ViewLux plate reader."}
{"smiles": "CN(C1CCCCC1)C1CCCCC1", "Potency": "inactive"}
{"smiles": "CC(C)(C)NCC(O)c1cc(Cl)c(N)c(C(F)(F)F)c1", "note": "(stereo not given)", "Potency": "inactive"}
{"smiles": "CCCCCCCCn1sccc1=O", "Potency": "30.7 µM (active) and 11.4 µM (active)"}
{"smiles": "CCCC[P+](CC)(CCCC)CCCC", "note": "(tested in a mixture with another compound)", "Potency": "inactive"}
{"smiles": "COC1=CC(=O)O[C@@H](/C=C/c2ccc3c(c2)OCO3)C1", "Potency": "inactive"}
{"smiles": "Cc1cnc(C2=NC(C)(C(C)C)C(=O)N2)c(C(=O)O)c1", "note": "(stereo not given)", "Potency": "inactive"}
{"smiles": "O=C(CCl)CCl", "Potency": "inactive"}
{"smiles": "CCCC[N+]1(C)[C@@H]2CC(OC(=O)[C@H](CO)c3ccccc3)C[C@H]1[C@@H]1O[C@@H]12", "note": "(stereo not given in full)", "Potency": "inactive"}
{"smiles": "COc1cc(CC#N)cc(OC)c1OC", "Potency": "inactive"}
{"smiles": "C[N+](C)(C)CCOC(=O)C(O)(c1ccccc1)c1ccccc1", "Potency": "inactive"}
{"smiles": "COCc1cnc(C2=NC(C)(C(C)C)C(=O)N2)c(C(=O)O)c1", "note": "(stereo not given)", "Potency": "inactive"}
{"smiles": "C#C[C@]1(O)CC[C@H]2[C@@H]3CCC4=CC(=O)CCC4=C3C=C[C@@]21CC", "Potency": "inactive"}
{"smiles": "N#CC1(N=NC2(C#N)CCCCC2)CCCCC1", "Potency": "inactive"}
{"smiles": "O=C(Cl)OCCOCCOC(=O)Cl", "Potency": "inactive"}
{"smiles": "CC[N+]1(C)CCCC(OC(=O)C(O)(c2ccccc2)c2ccccc2)C1", "note": "(stereo not given)", "Potency": "inactive"}
{"smiles": "CCOC(=O)c1cn2nc(OP(=S)(OCC)OCC)cc2nc1C", "Potency": "inactive"}
{"smiles": "C=CCc1ccc(OC(=O)Cc2ccccc2)c(OC)c1", "Potency": "inactive"}
{"smiles": "CCCCC#N", "Potency": "inactive"}
{"smiles": "NC(=S)c1c(Cl)cccc1Cl", "Potency": "inactive"}
{"smiles": "CN(C)C(=O)Nc1cccc(OC(=O)NC(C)(C)C)c1", "Potency": "inactive"}
{"smiles": "Cc1ccccc1", "Potency": "inactive"}
{"smiles": "CCOC(C(=O)OCCN(C)C)(c1ccccc1)c1ccccc1", "Potency": "inactive"}
{"smiles": "CC(C)C1(C)N=C(c2ncccc2C(=O)O)NC1=O", "note": "(stereo not given)", "Potency": "inactive"}
{"smiles": "OCCCl", "Potency": "inactive"}
{"smiles": "CCC1(C2=NCCN2)Cc2ccccc2O1", "note": "(stereo not given)", "Potency": "inactive"}
{"smiles": "OC[P+](CO)(CO)CO", "Potency": "inactive"}
{"smiles": "Nc1ccccc1C(=O)OCC(O)CO", "note": "(stereo not given)", "Potency": "inactive"}
{"smiles": "CC(C)OC(=O)Cc1ccccc1", "Potency": "inactive"}
{"smiles": "Cc1nnc(-c2ccccc2)c(=O)n1N", "Potency": "inactive"}
{"smiles": "CCOP(=O)(SC(C)CC)N1CCSC1=O", "note": "(stereo not given)", "Potency": "inactive"}
{"smiles": "COc1cc(C[C@@H](C)N)c(OC)cc1Br", "Potency": "inactive"}
{"smiles": "CCCCCl", "Potency": "inactive"}
{"smiles": "COc1ccccc1N1CCNCC1", "Potency": "inactive"}
{"smiles": "C#CC(O)(C=CCl)CC", "note": "(stereo not given)", "Potency": "inactive"}
{"smiles": "CCCCC(CC)CO[N+](=O)[O-]", "note": "(stereo not given)", "Potency": "inactive"}
{"smiles": "CC(C)(c1ccccc1)c1cc(-n2nc3ccccc3n2)c(O)c(C(C)(C)c2ccccc2)c1", "Potency": "inactive"}
{"smiles": "Nc1ccccc1C(=O)OCCc1ccccc1", "Potency": "inactive"}
{"smiles": "CCCCNC(=O)OCC#CI", "Potency": "68.2 µM (active) and 61.1 µM (active)"}
{"smiles": "O=C(Cc1ccccc1)OCCc1ccccc1", "Potency": "inactive"}
{"smiles": "CC(C)CCCCCCCOC(=O)c1ccccc1C(=O)OCCCCCCCC(C)C", "Potency": "inactive"}
